Compounds with a hit are over-represented: about 10% of the library has one in this group of screens.
KB-3-1 cytotox = kills parental KB-3-1 adenocarcinoma cells. KB-3-1 viability, CellTiter-Glo ATP luminescence, 72 h. Potency, µM (top dose mostly 46.1 µM), usual class: cytotoxic. hit rate 1.4% among 400,000. AID 1347075; further: on the % scale 0 is the no-effect control and ±100 the full control effect; nearly all actives have a fitted effect of over 60% in size
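Using CellTiter-Glo luminescence, growth of non-resistant KB-3-1 adenocarcinoma cells is assessed 72 h after pin-tool compound addition at 37 °C. Normalized responses across the concentration series yield fitted curves.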
MCF10A rerep = inducers of DNA re-replication in MCF 10A breast cells. Potency, µM (top dose mostly 46.1 µM), for inactives: at the top dose activity, positive = re-replication, actives largely listed as activators. MCF 10A DNA re-replication, Hoechst nuclear intensity, 48 h. hit rate 2.9% among 350,000; further: % of control where 0% means no effect; nearly all actives have a fitted effect of over 50% in size
Gal4-VP16 FLuc = counter-screen for ROR gamma inhibitors: Gal4-VP16 reporter. Potency, µM (series often up to 53.6 µM), for the others: top-dose activity, negative = inhibition, most hits filed as inhibitors. hit rate 3.5% among 310,000. AID 2546. Drosophila S2 Gal4-VP16 UAS-luciferase, luminescence, 20 h;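 further: Gal4-VP16 expression switched on by copper sulfate through the metallothionein promoter; on the % scale 0 is the no-effect control and ±100 the full control effect; nearly all actives have a fitted effect of over 50% in size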
SW480 rerep = inducers of DNA re-replication in SW480 colon cancer cells. SW480 DNA re-replication, Hoechst DNA content imaging, 48 h. Potency, µM (series often up to 46.1 µM), for inactives: at the highest dose re-replication activation, most hits filed as activators. hit rate 1.8% among 340,000; further: % of control where 0% means no effect; nearly all actives have a fitted effect of over 55% in size
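Readout is total intensity of Hoechst-stained nuclei, excited at 405 nm and collected at 500-530 nm. Compound treatment lasted 48 hr at 37 C in 5% CO2 before staining.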
RORg inh = inhibitors of mouse ROR gamma transcriptional activity; P51450; Drosophila S2 Gal4-RORgamma UAS-luciferase reporter, 20 h; Potency, µM (highest dose often 53.6 µM), for inactives: at the highest dose activity change, negative = inhibition, hits mostly inhibitors; hit rate 5.4% among 310,000; AID 2551; further: on the % scale 0 is the no-effect control and ±100 the full control effect; nearly all actives have a fitted effect of over 60% in size
Target sequence (P51450 whole entry, looked up, the tested form may be a part): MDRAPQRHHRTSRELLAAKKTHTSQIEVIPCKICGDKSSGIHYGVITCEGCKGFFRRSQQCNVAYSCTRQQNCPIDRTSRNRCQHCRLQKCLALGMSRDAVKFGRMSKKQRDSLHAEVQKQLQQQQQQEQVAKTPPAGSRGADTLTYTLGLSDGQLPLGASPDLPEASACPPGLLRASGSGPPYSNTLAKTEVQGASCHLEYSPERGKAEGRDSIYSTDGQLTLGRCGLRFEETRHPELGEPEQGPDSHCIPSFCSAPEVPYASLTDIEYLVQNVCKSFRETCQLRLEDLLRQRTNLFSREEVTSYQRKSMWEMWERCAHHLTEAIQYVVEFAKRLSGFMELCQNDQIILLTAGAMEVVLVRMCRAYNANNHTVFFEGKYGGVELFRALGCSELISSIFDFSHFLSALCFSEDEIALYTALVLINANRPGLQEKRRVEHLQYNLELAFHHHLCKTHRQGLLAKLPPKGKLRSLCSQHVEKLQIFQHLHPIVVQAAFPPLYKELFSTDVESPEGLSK
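In this cell-based reporter format, copper sulfate (700 uM final) drives Gal4–ROR gamma fusion expression from a metallothionein promoter in Drosophila Schneider cells; compounds preincubated 1 hr, reporter read after 20 hr at ambient temperature.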
KB-V1 cytotox = kills drug-selected multidrug resistant KB-V1 cells | AID 1347076 | KB-V1 MDR cells viability, CellTiter-Glo, 72 h | hit rate 3.4% among 400,000 | Potency, µM (doses to about 46.1 µM), usual class: cytotoxic; further: on the % scale 0 is the no-effect control and ±100 the full control effect; nearly all actives have a fitted effect of over 60% in size
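KB-V1 MDR subline cells in DMEM (phenol-red free, 10% FBS) exposed to compounds in qHTS concentration series for 72 h at 37 degrees C. Viability read by CellTiter-Glo luminescence; concentration-effect curves fitted after normalization and correction.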
The depositor's hits bear a star; i = inactive; u = inconclusive; x = no result given; [ ] = dose if it differs, or a comment. The call rests on the fitted dose curve; in most records, active means well fitted curve in the direction sought with a large enough effect; inconclusive means small, poorly fitted or top-dose-only effect, or another doubt; inactive means no such curve, though single readings can be large; an effect the other way counts as inactive or inconclusive. Potency means the concentration at half of the fitted maximal effect.

SMILES	KB-3-1 cytotox	MCF10A rerep	Gal4-VP16 FLuc	SW480 rerep	RORg inh	KB-V1 cytotox
CCCOc1ccc(CNC(=S)Nc2ccccc2)cc1Cl	i	u	7.1µM*	u	5µM*	i
CC(=O)Nc1ccc(CN2C(=O)C(CCc3ccccc3)ON=C2c2cnccn2)cc1 (centres undefined)	i	x	x	x	x	i
O=C1O[C@@H](c2ccccc2)C[C@@H](O)[C@H](O)CCCc2ccccc21	i	x	x	x	x	i
CCC(=O)N1c2ccccc2CC1C(=O)NCCc1ccccc1OC (centres undefined)	i	x	x	x	x	i
CCOc1ccccc1C(=O)OCC(=O)Nc1cccc(S(=O)(=O)NC2=NCCCCC2)c1	i	2%	x	-9%	x	i
O=C(Nc1nnc(-c2ccccc2Cl)o1)c1ccco1	i	99%	5µM*	12µM*	2.8µM*	16µM*
O=C(/C=C/c1cccs1)NC(=S)NNC(=O)c1ccccc1O	2.6µM*	u	2%	u	u	i
COc1ccc(-c2csc(NC(CO)c3nc4ccccc4n3Cc3ccc(C)cc3)n2)cc1 (centres undefined)	u	u	x	u	x	i
CCOC(=O)c1[nH]c(C)c(CCC(=O)Nc2ccc(N(CC)CC)cc2C)c1C	i	x	x	x	x	i
COc1cc(OC)c2ccc(=O)oc2c1C(CC(=O)N1CCCC(C)C1)c1ccc2c(c1)OCO2 (centres undefined)	i	-8%	11%	1%	-3%	i
COc1ccc(N2CCN(C(=O)C3Cc4ccccc4N3C(C)=O)CC2)cc1 (centres undefined)	i	x	x	x	x	i
CC(C)N(Cc1nc(COc2ccccc2)no1)Cc1nccn1C	i	6%	23%	5%	u	i
S=C(Nc1ccccc1)N1CCC(Cc2ccccc2)CC1	12µM*	13%	6.3µM*	-3%	6.3µM*	i
Cc1nnc(NC(=O)c2ccc(S(=O)(=O)N3CCCCC3C)cc2)o1 (centres undefined)	i	15%	1.1µM*	17%	1.1µM*	u
O=C(CC1C(=O)NCCN1Cc1cccc(Oc2ccccc2)c1)NCCc1cnccn1 (centres undefined)	i	4%	-5%	3.3µM*	0%	i
NC(=O)C1CCN(CC(=O)Nc2ccccc2Sc2ccccc2)CC1	i	u	-4%	-79%	28%	21µM*
CC(=NNC(=S)Nc1cccc(C)c1)c1ccccn1	u	u	x	u	x	i
CCOC(=O)c1cnc(-n2nc(C)cc2C)nc1NC1CCCC1	i	0%	-3%	-14%	18%	5.2µM*
O=c1c(-c2ccc(Cl)cc2)nc2cnc(Nc3ccccc3)nc2n1C[C@H]1CCCO1	x	x	-3%	x	-3%	x
CCCNc1nc(-c2ccccc2)c(C(=O)OCC)cc1C#N	u	12µM*	3%	16µM*	14%	i
Cc1ccc2cccc(NS(=O)(=O)c3ccccc3)c2n1	u	3.3µM*	1%	u	26%	u
Cc1ccc(NC(=O)CSc2nn(-c3ccc(Cl)cc3)c(=S)s2)cc1S(=O)(=O)N(C)C	u	13%	-8%	x	-15%[10 µM]	21µM*
COc1ccc(-n2cc(-c3ccccc3)c3c(N4CCOCC4)ncnc32)cc1	i	153%	0%	20%	8%	16µM*
COc1ccc(OCC(=O)NC2CCCc3ccccc32)cc1 (centres undefined)	i	-3%	-8%	-28%	24%	i
O=C(Nc1cc2c(cc1C(=O)c1ccccc1Br)OCCO2)c1cccc(Cl)c1	i	x	x	x	x	i
SMILES	KB-3-1 cytotox	MCF10A rerep	Gal4-VP16 FLuc	SW480 rerep	RORg inh	KB-V1 cytotox
NNc1nc(Nc2ccc([N+](=O)[O-])cc2)nc(N2CCCCCC2)n1	i	13%	16µM*	-8%	u	i
C[C@@H](c1ccccc1)N1C(=O)[C@H]2[C@H]3[C@H](O)[C@H](O)C/C(=N/OCc4ccccc4)[C@H]3CC[C@@H]2C1=O	x	x	0%[10 µM]	x	1%[10 µM]	x
COc1cc2[nH]c(=S)n(CCN3CCOCC3)c(=O)c2cc1OC	i	u	-5%	-5%	u	i
COc1ccc(NC(=O)/C(Cl)=C(/Cl)S(=O)Cc2ccccc2Cl)cn1 (centres undefined)	18µM*	1µM*	4.5µM*	u	1µM*	u
COc1c(C)cc(S(=O)(=O)NCCc2c(C)[nH]c3ccccc23)c(C)c1C	u	x	x	x	x	i
CCNS(=O)(=O)c1ccc(NC(=S)NCc2ccco2)cc1	i	1%	-11%	3%	15%	i
O=C(NC1CCCCCCC1)c1cc(COc2ccc3ncccc3c2)on1	2.6µM*	1%	4µM*	11%	u	1.8µM*
COc1ccc(C(=O)NCC(c2cccnc2)N2CCN(c3ccccc3F)CC2)cc1OC (centres undefined)	i	x	x	x	x	i
O=C(CSc1nc2ccccc2[nH]1)c1ccc2c(c1)OCO2	i	-1%	25%	7%	-1%	18µM*
N=c1c(C(=O)NCc2ccc(F)cc2)cc2c(=O)n3ccccc3nc2n1CC1CCCO1 (centres undefined)	i	u	-2%	2.9µM*	-1%	i
Clc1ccc(CCNc2ncnc3nc[nH]c23)cc1	i	-3%	11µM*	0%	-22%	i
COc1cc(C(=O)NNC(=O)c2ccc3c(c2)OCCO3)cc(OC)c1OC	i	0%	x	-4%	x	i
COc1ccc(OCC(O)CNC(=O)c2ccc(Br)cc2)cc1 (centres undefined)	i	0%	8%	-1%	23%	4.1µM*
O=c1cc(O)c2sc(Nc3ccc(Cl)c(F)c3)nc2[nH]1	13µM*	18%	-4%	u	24%	i
CS(=O)(=O)c1ccc2nc(NC(=O)c3ccccc3Br)sc2c1	i	-11%	12%	-6%	25%	i
COc1cc(SC)ccc1C(=O)Nc1ccc(Br)cn1	u	u	7.9µM*	-2%	2µM*	18µM*
CCCCNC(=S)N/N=C/C1=CCC2CC1C2(C)C (centres undefined)	u	u	0.89µM*	13%	1.1µM*	u
O=C(NCc1c(Cl)cccc1Oc1ccccc1)c1ccccc1	i	u	16%	-51%	18%	12µM*
COc1ccc(N=Nc2ccc(CO)cc2)cc1	i	-4%	x	0%	x	i
Nc1ccccc1SC(CC(=O)c1ccccc1)c1ccc([N+](=O)[O-])cc1 (centres undefined)	21µM*	x	x	x	x	i
O=C(Nc1nccs1)C1CC2CCC1C2 (centres undefined)	i	3%	-5%	-5%	7.9µM*	i
c1ccc(OCc2nnc(-c3ccccc3)o2)cc1	i	-4%	5%	-13%	5%	i
Cc1ccc(C(=O)O)cc1NC(=S)NC(=O)c1ccc(-c2ccccc2)cc1	i	-13%	-11%	-16%	-17%	i
CCN(CC)c1ccc(/C=C/c2cc(Cl)nc3ccccc23)cc1	i	x	x	x	x	i

Screening results deposited in PubChem by National Center for Advancing Translational Sciences (NCATS).
